Test results as given in PubChem BioAssay AID1259240 (Keith Lab, Institute of Cancer Science, University of …, 2017).
Calls of active or inactive are those of the source. Cut-off read from the data, not from the text of the source: active = fold change mostly below about -2 (no sharp cut-off); inactive = mostly above about -1.8.

Assay: TERT promoter activity modulators, primary screen, cell-based, luciferase reporter, human (AID 1259240)
Conditions: A2780 TERT promoter luciferase reporter, 16 h; at 20 µM, fold versus average of vehicle-only wells

Fold change, active:
Cc1nc2cc(-c3ccccc3)nn2c(C)c1CCC(=O)O -6.77

Fold change, inactive:
COc1ccc(-c2cc(C(F)(F)F)nc(SCCC(=O)N3CCN4CCCC4C3)n2)cc1 (stereo not given) -1.73
COc1ccc(C2CC(c3cccs3)=NN2C(=O)CSc2ncnc3ccccc23)cc1 (stereo not given) 1.14
CCN1CCN(C(=O)c2cc3c(=O)[nH]c4ccccc4c3n2C)CC1 1.05
CCOC(=O)N1CCC(Nc2c(N(C)C3CCCCC3)c(=O)c2=O)CC1 1.05
CCC(=O)Nc1nc2nc(C(C)(C)C)cc(=O)n2[nH]1 -1.74
c1ccc2c(NCCCN3CCOCC3)c3c(nc2c1)CCCC3 -1.45
CN(CC(=O)O)S(=O)(=O)c1cccc2cccnc12 -1.07
Cc1ccc2c(C)nc(NC3=NCN(C4CCCC4)CN3)nc2c1 -2
CCN1C(=O)C2(/C(=C(/O)c3ccc(OC)cc3)C(=O)C(=O)N2CCOC)c2ccccc21 (stereo not given) 1.29
Cc1cc(=O)n2[nH]c(NC(=O)c3cccs3)nc2n1 -1.29
Cn1c2ccccc2c2cnn(CC(=O)N3CCN(c4ccccn4)CC3)c(=O)c21 -1.1
O=C(NCCc1c[nH]c2ccccc12)c1ccc(NC2=NC3CS(=O)(=O)CC3S2)cc1 (stereo not given) -1.35
CCOC(=O)c1c(C=O)c2ccccc2n1C 1.15
O=C1c2ccccc2-c2onc3c(N4CCCC4)cc(NCCN4CCCC4)c1c23 -1.05
CC1(C)CC2CC(C)(CN2C(=O)CSc2nc(-c3ccco3)cc(C(F)(F)F)n2)C1 (stereo not given) -1.47
OCCOCCn1c(-c2ccccc2)nc(=S)c2c1CCCC2 -1.03
Cc1ccccc1-n1cnc2c(sc3nc(N4CCOCC4)c4c(c32)CC(C)(C)OC4)c1=O -1.84
CCN1CCN(C(=O)CSc2nc(-c3ccco3)cc(C(F)(F)F)n2)CC1 -1.46
CC(O)C(Nc1ncnc2ccccc12)C(=O)O (stereo not given) -1.06
COc1cc(OC)cc(-c2cc(N)n(S(=O)(=O)Cc3ccccc3)n2)c1 1.16
O=C1CC(c2ccc(F)c(F)c2)c2cc3c(cc2N1)OCO3 (stereo not given) 1.27
CCC(CO)NS(=O)(=O)c1ccc(OC)c(-c2nnc3c4ccccc4c(C)nn23)c1 (stereo not given) -1.69
O=C(CSc1nc(-c2ccc(F)cc2)cc(C(F)(F)F)n1)NCCCn1ccnc1 -1.16
O=C(Cn1ncc2c3ccccc3n(Cc3ccccc3)c2c1=O)N1CCOCC1 -1.17
S=c1nc(-c2ccccc2)n(CCCn2ccnc2)c2c1CCCC2 1.02
Fc1ccc(CNc2nnc(Cc3ccncc3)c3ccccc23)cc1 -1.53
Cc1cc(C(=O)N2CCN(Cc3ccc4c(c3)OCO4)CC2)on1 1.36
CCOC(=O)c1c(NC(=O)CSc2ncccn2)sc(C(C)=O)c1C -1.02
COCC(=O)N1N=C(c2ccc(NS(C)(=O)=O)cc2)CC1c1ccco1 (stereo not given) 1.02
CC(C)(C)c1ccc(OCc2nc(-c3ccncc3)no2)c(Br)c1 -1.23
Cc1cc(C)cc(NC2=C(N3CCOCC3)C(=O)c3ccccc3C2=O)c1 -1.02
COc1cccc(C(=O)Cn2c(=O)n(C3CCCC3)c(=O)c3cc(OC)c(OC)cc32)c1 -1.38
CC(=O)NC1=NN(C(C)=O)C2(S1)C(=O)N(C)c1ccccc12 (stereo not given) -1.23
CCNc1nc(C(=O)O)nc(N2CCOCC2)n1 -1.25
Fc1ccccc1Nc1nc2ccccc2n2nnnc12 1.5
CCOc1ccc2nc(NC(=O)CN(C)S(=O)(=O)c3cnc[nH]3)sc2c1 1.35
CC(C)CCNC(=O)C1CCC(CNS(=O)(=O)c2cccc3nsnc23)CC1 (stereo not given) -1.62
CN1C(=O)/C(=C/c2cn(CC(=O)N3CCCc4ccccc43)c3ccccc23)c2ccccc21 1.47
CC1CCC(NC(=O)C(=O)Nc2ccc3nc4n(c(=O)c3c2)CCCCC4)CC1 (stereo not given) 1
